Assay results reported in PubChem BioAssay.
The source made the active and inactive calls.

Assay: FRG1 promoter luciferase signal modulators, primary screen, FRG1 inhibition for FSHD, cell-based, C2C12 myotubes, firefly/Renilla luciferase, luminescence (AID 1084)
Details: higher = more signal, called active from +8 up or from −8 down

z-score, active:
COC(=O)[C@@]1(Cc2ccc(OC)cc2)[C@H]2c3cc(C(=O)N4CCCC4)n(Cc4ccc(C)o4)c3C[C@H]2CN1C(=O)c1ccccc1 8.22

z-score, inactive:
COC(=O)[C@@]1(Cc2ccc(OC)cc2)[C@H]2c3cc(C(=O)N(C)C)n(Cc4cc(C)n(C)n4)c3C[C@H]2CN1C(=O)c1ccccc1 2
O=C(NCc1ccccc1)[C@]1(Cc2ccccc2)N=C(c2ccc(OCCCO)cc2)O[C@@H]1c1ccccc1 -2.57
[N-]=[N+]=NCc1ccccc1[C@H]1OC(c2ccc(OCCCO)cc2)=N[C@@]1(Cc1ccccc1N=[N+]=[N-])C(=O)N1CCCCC1 -1.6
COCCOC(=O)N1C(=O)[C@@]2(c3ccccc31)[C@H](c1ccc(OCCO)cc1)N1[C@H](c3ccccc3)[C@H](c3ccccc3)OC(=O)[C@H]1[C@@H]2C(=O)NC[C@H](O)c1ccccc1 -1.51
COc1ccc(C(=O)Nc2ccc3c(c2)[C@]2(O[C@@H](CCO)[C@H]([Si](C)(C)c4ccc(OC)cc4)[C@H]2C)C(=O)N3Cc2ccccc2)cc1 -3.63
CN(C)C(=O)[C@]1(Cc2ccccc2N=[N+]=[N-])N=C(c2ccc(OCCCO)cc2)O[C@@H]1c1ccccc1CN=[N+]=[N-] 0.643
COCCOC(=O)N1C(=O)[C@@]2(c3cc(C#Cc4ccc(OC)cc4)ccc31)[C@H](C(=O)N1CCc3cc(OC)c(OC)cc3C1)[C@H]1C(=O)O[C@H](c3ccccc3)[C@H](c3ccccc3)N1[C@@H]2c1ccc(O)cc1 0.707
COc1ccc(C#Cc2ccc3c(c2)[C@]2(C(=O)N3)[C@H](C(N)=O)[C@H]3C(=O)O[C@H](c4ccccc4)[C@H](c4ccccc4)N3[C@@H]2c2ccc(O)cc2)cc1 -0.891
COc1ccc([Si](C)(C)[C@@H]2[C@@H](CCO)O[C@]3(C(=O)N(Cc4ccccc4)c4ccc(N5C(=O)COc6ccccc65)cc43)[C@H]2C)cc1 -0.409
CC(C)(C)OC(=O)CC[C@@]1(C(=O)N2CCCCC2)N=C(c2ccc(OCCCO)cc2)O[C@@H]1c1ccccc1CN=[N+]=[N-] -1.98
CC(C)C(CO)N1C(=O)[C@@H]2[C@H]3C(=O)OCC=C[C@H]3OC23C=CCN(CCN2CCOCC2)C(=O)[C@@H]13 (stereo not given in full) -0.0357
CN1C(=O)C2C=CC(C(O)c3cccc4ccccc34)N(NC(=O)OC(C)(C)C)C2C1=O (stereo not given) 0.93
COCCOC(=O)N1C(=O)[C@@]2(c3cc(C#Cc4ccc(OC)cc4)ccc31)[C@H](C(=O)N1CCc3cc(OC)c(OC)cc3C1)[C@H]1C(=O)O[C@H](c3ccccc3)[C@H](c3ccccc3)N1[C@@H]2c1ccc(OCCO)cc1 1.36
CCOC(=O)C1=CC[C@@H](c2ccccc2)N(S(=O)(=O)c2ccc(C)cc2)[C@H]1C=C(C)C -2.39
C[N+](C)(C)CCCC[C@@H]1NC(=O)[C@H]2C[C@@H](C(=O)NCCCCCCN)[C@@H](c3cccc(OCCO)c3)N2C1=O 0.029
COC(=O)C(CC#Cc1ccc2c(c1)[C@]1(C(=O)N2)[C@H](c2ccc(O)cc2)N2[C@H](c3ccccc3)[C@H](c3ccccc3)OC(=O)[C@H]2[C@@H]1C(N)=O)C(=O)OC -0.719
CCOc1cc(C(O)C2C=CC3C(=O)NC(=O)C3N2Nc2ccccn2)ccc1O (stereo not given) -0.027
C[N+](C)(C)CCCCCCNC(=O)[C@@H]1C[C@@H]2C(=O)NCC(=O)N2[C@@H]1c1cccc(OCCO)c1 4.06
O=C1c2ccccc2C(=O)C2CC([C@H]3Oc4ccccc4S(=O)(=O)N4CCC[C@@H]34)=CCC12 (stereo not given in full) -1.71
CCCc1cc2c(n1Cc1ccc(OC)cc1)C(C)C1CN(C(=O)c3ccccc3)C(C)(C(=O)OC)C21 (stereo not given) -0.0832
CC(=O)NCCCC[C@@H]1NC(=O)[C@@H]2C[C@H](C(=O)NCCCC[N+](C)(C)C)[C@H](c3cccc(OCCO)c3)N2C1=O 0.573
[N-]=[N+]=Nc1ccccc1[C@@H]1OC(c2ccc(OCCCO)cc2)=N[C@]1(CCS(=O)(=O)c1ccccc1)C(=O)NCc1ccccc1 0.271
CN(C)CCCC[C@@H]1NC(=O)[C@H]2C[C@@H](C(=O)NCCCCCCNC(=O)CS)[C@@H](c3ccc(O)cc3)N2C1=O 1.15
O=C1N(Cc2ccccc2)c2ccccc2[C@H]2OC(c3ccc(OCCCO)cc3)=N[C@@]12CCS(=O)(=O)c1ccccc1 -1.25
COCCCNC(=O)[C@]1(Cc2ccccc2)N=C(c2ccc(OCCCO)cc2)O[C@@H]1c1ccccc1N=[N+]=[N-] -0.309
CCCCC(=C=CC[C@H](O)c1cccc(OCCO)c1)C[C@H](O)COCc1ccccc1 -0.664
COC(=O)c1ccc(OC)c(/C=C\CC(CCc2ccccc2)OC(=O)c2ccncc2)c1 (stereo not given) -2.63
COc1ccc([Si](C)(C)[C@H]2[C@H](CC(=O)N3CCC[C@H]3CO)O[C@@]3(C(=O)N(Cc4ccc(N5C(=O)c6cccc7cccc5c67)cc4)c4ccccc43)[C@@H]2C)cc1 -4.19
COc1cc(NN2C(C(O)c3ccc(I)cc3)C=CC3C(=O)N(C)C(=O)C32)cc(OC)c1OC (stereo not given) 0.777
C=CCC(OC(C)=O)[C@@H]1[C@@H](N(Cc2ccc(-c3ccccc3)cc2)C(=O)c2cccc3ccccc23)c2cc(OCCCO)ccc2N1C(=O)c1ccc2ccccc2n1 (stereo not given in full) -1.45
C=CCC(OC(C)=O)[C@@H]1[C@@H](N(Cc2cccc3ccccc23)C(=O)Cc2ccc(F)cc2)c2cc(OCCCO)ccc2N1C(=O)Cc1ccc(OC)cc1 (stereo not given in full) -1.05
O=C1O[C@H](c2ccccc2)[C@H](c2ccccc2)N2[C@H]1[C@@H](C(=O)N1CCN(c3ncccn3)CC1)[C@]1(C(=O)Nc3ccc(C#CCCO)cc31)[C@H]2c1ccccc1OCCO -0.363
COC(=O)[C@@]1(Cc2ccccc2)[C@H]2c3cc(C(=O)N4CCCC4)n(CCO)c3C[C@H]2CN1C(=O)c1ccccc1 -0.292
COCCCNC(=O)[C@@]1(Cc2ccccc2I)c2ccccc2C(=O)N(Cc2ccccc2Cl)[C@H]1c1ccc(CO)cc1 -1.21
